Six1-Eya2 blk – qHTS Assay for Inhibitors of the Six1/Eya2 Interaction; Homeobox protein SIX1 (Homo sapiens) + Protein phosphatase EYA2 (Homo sapiens), …; actives 0.56% (n = 360,000); activity change, % (test concentration not listed); AlphaScreen GST-Six1/His-Eya2 binding, biochemical; active compounds read low; AID 651725, 2012; in the data active = activity change below about -65%; inconclusive = mostly about -30% to -63%; note: % is set by controls: 0 for no effect and ±100 for the full control effect
Target sequence (O00167 whole entry, looked up): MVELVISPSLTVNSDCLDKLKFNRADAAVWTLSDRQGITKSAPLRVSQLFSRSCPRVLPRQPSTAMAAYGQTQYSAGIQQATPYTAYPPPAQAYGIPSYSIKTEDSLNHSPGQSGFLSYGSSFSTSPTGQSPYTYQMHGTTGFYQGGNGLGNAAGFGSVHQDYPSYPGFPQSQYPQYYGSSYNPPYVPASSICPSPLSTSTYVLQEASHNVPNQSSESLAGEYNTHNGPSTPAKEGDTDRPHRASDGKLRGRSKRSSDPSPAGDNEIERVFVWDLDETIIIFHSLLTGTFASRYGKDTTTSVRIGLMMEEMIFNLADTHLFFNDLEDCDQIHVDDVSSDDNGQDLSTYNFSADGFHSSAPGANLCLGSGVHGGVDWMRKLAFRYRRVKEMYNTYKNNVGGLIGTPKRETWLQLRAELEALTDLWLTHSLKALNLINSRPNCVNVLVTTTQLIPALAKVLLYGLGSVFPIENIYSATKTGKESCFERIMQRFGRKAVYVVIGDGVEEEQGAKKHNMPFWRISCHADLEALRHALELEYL
Target sequence (Q15475 whole entry, looked up): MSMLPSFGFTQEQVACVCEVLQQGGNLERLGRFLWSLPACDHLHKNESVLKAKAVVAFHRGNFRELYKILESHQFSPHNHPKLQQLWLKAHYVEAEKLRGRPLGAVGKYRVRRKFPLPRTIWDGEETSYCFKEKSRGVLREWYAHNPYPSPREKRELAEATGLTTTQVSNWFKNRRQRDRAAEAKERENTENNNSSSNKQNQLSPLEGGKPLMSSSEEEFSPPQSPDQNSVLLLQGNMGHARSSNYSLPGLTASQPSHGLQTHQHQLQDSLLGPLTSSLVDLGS
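Six1/Eya2 binding was read as AlphaScreen signal after compounds were pinned into GST-Six1 plus His-tagged Eya2 (5X stock 250/500 nM) in pH 8.0 Tris/NaCl/TCEP buffer, beads added, then incubated 1 h, 37 C, dark.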
CtBP-E1A blk – qHTS Assay for Inhibitors of the CtBP/E1A Interaction | actives 0.49% (n = 340,000) | activity change, % (no concentration beside the values) | AlphaScreen GST-E1A/His-CtBP binding, 1536-well; active compounds read low | CtBP / adenovirus E1A interaction (AlphaScreen); in the data active = activity change below about -65%; inconclusive = mostly about -30% to -63%; note: % is set by controls: 0 for no effect and ±100 for the full control effect
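Steps: dispense buffer (Tris pH 8.0, NaCl 300 mM, TCEP 1 mM, BSA, Tween 20); add 5X protein mix (GST-E1A, His-CtBP, 125 nM each); pin 23 nL compound; 2 h at 37 °C, dark; add 5X beads (50 ug/mL); 1 h; read.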
ATXN viability – Viability Counterscreen for Primary qHTS for Inhibitors of ATXN expression; S2 cells (HEK-293 line with an ATXN2-luciferase reporter) viability, CellTiter-Fluor protease fluorescence, 24 h; Potency, µM (series often up to 56.7 µM), hits mostly cytotoxic; actives 0.49% (n = 400,000); AID 651635, 2014; note: potency is the fitted concentration of half-maximal effect; nearly all actives have a fitted effect of over 40% in size
TGFb inhibitor – qHTS for Inhibitors of TGF-b. HepG2 CAGA-GFP TGF-b/SMAD3 reporter, GFP fluorescence, 18 h; TGF-beta stimulated, 500 pg/mL final. Potency, µM (doses to about 46.1 µM), for the others: at the highest dose activity, negative = inhibition, actives largely listed as inhibitors. actives 1.2% (n = 410,000). AID 588855, 2011; note: potency is the fitted concentration of half-maximal effect; % is set by controls: 0 for no effect and ±100 for the full control effect; nearly all actives have a fitted effect of over 65% in size
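Smad-responsive CAGA-GFP expression was quantified in HEPG2 cells exposed to compounds and 500 pg/mL final TGF-beta for 18 h at 37 degrees C; unstimulated wells defined full inhibition.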
HepG2 tox – qHTS for Inhibitors of TGF-b: Cytotox Counterscreen; HepG2 CAGA-GFP viability, ATP luminescence, 18 h; actives 0.76% (n = 410,000); AID 588856, 2011; Potency, µM (top dose mostly 46.1 µM), for the others: at the top dose activity change, negative = cytotoxicity, actives largely listed as cytotoxic; note: potency is the fitted concentration of half-maximal effect
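HepG2 CAGA-GFP cells (1000/well, DMEM with 1% FBS) received compound, then TGF-beta at 500 pg/mL final, and were incubated 18 hours at 37 degrees C. Viability was read by CellTiter-Glo luminescence. Media-only wells were set as complete cell-killing and DMSO as no toxicity.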
ATXN2 expr inh – Primary qHTS for Inhibitors of ATXN expression; HEK-293 ATXN2-luciferase reporter, luminescence, 24 h; Potency, µM (top dose mostly 57 µM), for inactives: at the top dose activity change, negative = inhibition, usual class: inhibitors; AID 1745845, 2022; actives 0.72% (n = 360,000); note: potency is the fitted concentration of half-maximal effect; % is set by controls: 0 for no effect and ±100 for the full control effect; nearly all actives have a fitted effect of over 55% in size
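qHTS (up to 57 uM final) was run with 24 h compound exposure of reporter cells at 37 °C. Each well was multiplexed: SteadyGlo luminescence measured ATXN2-luciferase expression after a fluorogenic Gly-Phe-AFC viability readout (25 uM final).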
Numbers without * were called inactive; i = inactive; ? = inconclusive; . = no result given. Compounds with a hit are over-represented: about 2.8% of the library has one in this group of screens. Unless noted, calls come from the whole dose curve; as a rule, active = well fitted curve in the direction sought with a large enough effect; inconclusive = small, poorly fitted or top-dose-only effect, or another doubt; inactive = no such curve, though single readings can be large; an effect the other way counts as inactive or inconclusive.

SMILES	Six1-Eya2 blk	CtBP-E1A blk	ATXN viability	TGFb inhibitor	HepG2 tox	ATXN2 expr inh
COc1ccc(-c2nc3c4ccccc4ccn3c2CN2CCCCC2)cc1OC	-17	-3	32µM*	?	-25%	.
O=C1N[C@@H](c2ccccc2)COC(=O)[C@H](Cc2ccc(F)cc2)CC/C=C/C[C@@H]1CC(=O)N(CCO)Cc1ccccc1	-7	-10	10µM*	?	-16%	?
CS(=O)(=O)N(CC(=O)Nc1ccc(CC#N)cc1)c1ccc(C23CC4CC(CC(C4)C2)C3)cc1	-9	13	?	7.1µM*	-38%	-28%
N#C/C(=C(/O)COC(=O)c1ccc2c(c1)OCCO2)c1nc2ccccc2[nH]1	-14	-15	?	-6%	16µM*	9%
Cc1cnc(C)c(-c2cccc3c2OC(CNC(=O)C[C@@H]2C[C@@H](C)NC(=S)N2)C3)n1 (stereo partly drawn)	.	.	i	.	.	.
CCOC(=O)c1c(NC(=O)CN(CC)CC)sc2c1CCN(C(=O)OCC)C2	-8	-12	i	?	-31%	-24%
COc1ccc(NC(=O)c2cc([N+](=O)[O-])ccc2O)cc1	7	.	?	11µM*	10µM*	.
CCN(CC)CCOc1ccc(Nc2ncc3cc(-c4c(Cl)cccc4Cl)c(=O)n(C)c3n2)cc1	.	.	.	.	.	1.7µM*
O=C(Cn1sc2ccccc2c1=O)Nc1ccc(Br)cc1	-13	-2	?	?	-48%	-20%
O=C(Nc1nc2ccccc2s1)c1cnccn1	-8	9	i	-5%	-35%	-24%
CCc1ccccc1N(C)C	.	.	.	?	1%	.
CN(C)CCOc1ccc(C(=C(CCCl)c2ccccc2)c2ccccc2)cc1	.	.	.	.	.	3%
O=C(c1ccccc1)c1sc(N2CCCCCC2)nc1-c1ccccc1	37	16	i	?	-9%	2%
COc1cccc(C2=Nn3c(nnc3-c3ccccc3O)SC2)c1	-16	-19	i	-5%	-17%	-2%
COc1cc(CNc2cccc3[nH]c(C(F)(F)F)nc23)cc(OC)c1	-3	.	i	13µM*	-46%	.
CC[N+](C)(C)c1ccc(/C=C/c2ccc3ccccc3n2)cc1	.	.	.	6.3µM*	-56%	.
CCCCN(C)C(=O)Cn1ncc2c([nH]c3ccc(C)cc32)c1=O	.	.	i	2%	-4%	10%
CCOc1cccc2sc(NC(=O)c3ccc(S(=O)(=O)N4CCCc5ccccc54)cc3)nc12	.	.	.	?	-17%	.
CCSc1ncc(Cl)c(C(=O)Nc2ccc(S(=O)(=O)N3CCCCC3CC)cc2)n1 (stereo not drawn)	.	.	i	-18%	-17%	-9%
O=C(COc1ccccc1C(=O)N/N=C\c1ccc(O)c(O)c1)N/N=C/c1ccc(O)c(O)c1	-79*	-77*	?	?	-3%	-5%
O=C(CCCn1c2ccccc2c(=O)c2ccccc21)Nc1cccc(Cl)c1	.	.	.	13µM*	-30%	?
CC(C)(C)[C@H](N)C(=O)N[C@H]1CCC2C3CC=C4C[C@@H](O)CC[C@]4(C)C3CC[C@@]21C (stereo partly drawn)	5	-1	.	14µM*	-97%	?
O=C1/C(=C/c2ccccn2)COc2ccccc21	8	8	i	-6%	-17%	14%
CC(=O)c1c(C)oc2ccc(N(C(C)=O)S(=O)(=O)c3ccc(Cl)c([N+](=O)[O-])c3)cc12	-9	3	.	7%	-21%	25µM*
CC1(C)Cc2c(c(N3CCOCC3)nc3snc(N)c23)CO1	6	5	?	10µM*	-47%	-16%
SMILES	Six1-Eya2 blk	CtBP-E1A blk	ATXN viability	TGFb inhibitor	HepG2 tox	ATXN2 expr inh
CCOc1ccccc1/C=N/NC(=O)c1c(C)nc2ccc(Br)cn12	-2	-1	i	0%	-15%	-20%
O=C(Nc1ccccc1)c1ccc(NC(=O)C2CC2)cc1	0	2	i	-1%	9%	18%
COc1ccc(O)c(/C=N/NC(=O)c2cc(=O)[nH]c3ccccc23)c1	-92*	?	?	?	-12%	.
CC(=O)Nc1ccc(Nc2nc(C)c([N+](=O)[O-])c(Nc3ccccc3)n2)cc1	?	-28	?	-10%	-11%	?
Cn1c(CCNC(=O)C2CC23CCN(C(=O)C2=CCCC2)CC3)nc2ccccc21 (stereo not drawn)	.	.	i	.	.	.
Cc1ccc(C(=O)N2C(=S)C(c3ccc(F)cc3)=NC23CCN(C)CC3)cc1	0	7	25µM*	?	-50%	22µM*
CC(=O)n1cc(N(C(=O)CCl)c2ccc(C)cc2)c2ccccc21	4	5	10µM*	5.6µM*	5µM*	8.9µM*
COc1ccc(N2C(=O)C(CC(=O)Nc3ccc(F)cc3)N(CCC3=CCCCC3)C2=O)cc1 (stereo not drawn)	.	.	i	-27%	-28%	-18%
CNc1ccc(/C=C2\COc3ccccc3C2=O)cc1[N+](=O)[O-]	6	14	i	16%	6%	43%
COc1ccc(O)c(/C=N/NC(=O)c2ccc(CSc3nc(C)cc(C)n3)cc2)c1	?	?	i	?	-37%	4.5µM*
CCCCCCn1c(=O)n2n(c1=O)[C@@H]1CN(S(=O)(=O)c3ccc(C)cc3)C[C@]1(O)[C@@H](OC(=O)NC1CC1)C2	6	-6	i	-1%	3%	5%
COc1cccc(/C=N/NC(=O)N/N=C/c2cccc(OC)c2O)c1O	?	?	i	-10%	-11%	?
Cc1ccc(CSC(Nc2ccc(F)cc2)=C(C#N)C#N)cc1	2	3	i	7.1µM*	-16%	-29%
Cc1occc1C(=O)N/N=C/c1ccc(-c2ccccc2)cc1	-13	1	i	-15%	11µM*	1%
CC(=O)Nc1ccccc1-c1nc(CNC(=O)c2ccc(-c3ccccc3F)cc2)c(C)o1	.	.	i	.	.	.
CCCCCCOc1ccc(/C=C/C(=O)Nc2sc3c(c2C(=O)OC)CCC3)cc1OC	.	.	14µM*	7.9µM*	-102%	?
CC(C)Nc1nc(NCCOc2ccccc2Cl)c2sc(-c3ccccc3)cc2n1	12	4	?	?	14µM*	?
CCOc1ccc(-n2c(Cc3ccccc3)nnc2SCc2nc(-c3ccccc3C)no2)cc1	.	.	?	?	-25%	-11%

Bioassay records: PubChem BioAssay, National Center for Advancing Translational Sciences (NCATS)
